Data published in PubChem BioAssay AID588382 (National Center for Advancing Translational Sciences (NCATS), 2011).
Among all 1,300 compounds or so, about 150 (12%) were called active. Inconclusive results (about 30%) are left out. The list comes from a sample in which actives are over-represented; it also holds similar structures and randomly drawn compounds. Unmarked numbers belong to inactive results. Calls come from the whole dose curve; as a rule, active = well fitted cell-killing curve with a large enough effect; inconclusive = small, poorly fitted or top-dose-only effect, or effect the other way; inactive = flat fitted curve, though single readings scatter.

Assay: qHTS of small molecules that selectively kill Giardia lamblia: Hit Validation in HepG2 cytotox;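 note: compound exposure lasted overnight at 37 deg C; nearly all actives have a fitted effect of over 55% in size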;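 for activity change, negative = cytotoxicity: viability measured as cellular ATP by ATPLite luminescence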
Conditions: cell viability; Potency: HepG2 cytotoxicity; series mostly up to 38.3 µM; activity change, negative = cytotoxicity: at the top concentration
In short: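 Counterscreen cytotoxicity: ATPLite luminescence (15 min, room temperature) measured in HepG2 cells exposed overnight at 37 deg C to pin-transferred compound (23 nL) after overnight pre-incubation.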
% is set by controls: 0 for no effect and ±100 for the full control effect; potency is the fitted concentration of half-maximal effect.

Structure (SMILES) | activity change, negative = cytotoxicity | Potency
Cc1cc(N2CCN(C)CC2)nc2ccc(NC(=S)N3CCN(c4ccc(Cl)cc4)CC3)cc12 | -17.9% | –
O=C(NN1C(=O)c2ccccc2NC1c1ccc([N+](=O)[O-])o1)c1ccc([N+](=O)[O-])cc1 (stereo unspecified) | -15.4% | –
Cc1ncc([N+](=O)[O-])n1CCN1C(=O)c2ccccc2C1=O | 8.26% | –
COc1cc(N=Nc2c(C)n(C)n(-c3ccccc3)c2=O)ccc1N | 0.604% | –
O=C(CN1C(=O)c2ccccc2S1(=O)=O)c1ccc2c(c1)OCCO2 | – | 2.07 µM (active)
O=[N+]([O-])/C(Cl)=C(/NCCO)C(Cl)=C(Cl)Cl | 18.1% | –
O=C(Nc1nnc(SCC(=O)N2CCOCC2)s1)c1ccccc1 | – | 2.33 µM (active)
O=C(COc1cccnc1[N+](=O)[O-])Nc1cc(Cl)ccc1Cl | 20% | –
Cc1cccc(NC(=O)c2ccc([N+](=O)[O-])s2)c1C | 0.683% | –
O=Nc1c2ccc[nH]c-2c2ccc([N+](=O)[O-])cc12 | 10.8% | –
Cc1ccc(S(=O)(=O)N2[C@@H](c3cccc(Cl)c3)C(C(=O)O)=CC[C@H]2c2cccc(C)c2)cc1 | 18.2% | –
Cc1nc(C)c(C(=O)Nc2ncc([N+](=O)[O-])s2)o1 | 11.4% | –
Cc1cccnc1NC(=O)c1ccc([N+](=O)[O-])o1 | 5.86% | –
CC12CN3CC(C)(CN(C1)C3c1ccc([N+](=O)[O-])o1)C2 (stereo unspecified) | 23.5% | –
CC1C/C(=C/c2ccncc2)C(=O)/C(=C/c2ccncc2)C1 (stereo unspecified) | – | 2.07 µM (active)
CCCCNC(=O)/C(=C\c1ccc([N+](=O)[O-])o1)NC(=O)c1ccccc1 | 14.1% | –
Cc1cccc(N2CCN(C(=S)Nc3ccc4nc(N5CCN(C)CC5)cc(C)c4c3)CC2)c1C | – | 4.65 µM (active)
CC(NC(=O)C12CC3CC(CC(C3)C1)C2)C(=O)NN=Cc1ccc([N+](=O)[O-])o1 (stereo unspecified) | -23.4% | –
Cc1cccc(-n2nc([N+](=O)[O-])c(=NCc3cccnc3)n2O)c1 | 1.38% | –
Cc1cc(N)ccc1N=Nc1c(C)n(C)n(-c2ccccc2)c1=O | -14.5% | –
Cc1ccc([C@@H]2CC=C(C(=O)O)[C@H](c3ccc(Cl)cc3)N2S(=O)(=O)c2ccc(C)cc2)cc1 | 8.99% | –
CCOC(=O)c1ccc(NS(C)(=O)=O)cc1 | 10.8% | –
CCOc1ccc(NC(=O)C(C)C(Cc2ccc(C)cc2)C(=O)O)cc1 (stereo unspecified) | 0.187% | –
O=[N+]([O-])c1ccc(/C=[N+](\[O-])CCO)o1 | 8.7% | –
O=C(CCCn1cnc([N+](=O)[O-])n1)Nc1cccc(Cl)c1Cl | 11.2% | –
O=C(N/N=C/c1cc2c(cc1[N+](=O)[O-])OCO2)c1ccccn1 | -3.77% | –

Structure (SMILES) | activity change, negative = cytotoxicity | Potency
CC(Oc1ccccc1)C(=O)Nc1nnc(S(=O)(=O)N2CCCCCC2)s1 (stereo unspecified) | 9.3% | –
O=c1c([N+](=O)[O-])cccn1Cc1ccc(F)cc1Cl | -5.01% | –
Cc1ccc(S(=O)(=O)N2[C@@H](c3ccc(F)cc3)C(C(=O)O)=CC[C@H]2c2cccs2)cc1 | 16.8% | –
O=C(N/N=C\c1ccc([N+](=O)[O-])o1)C1COc2ccccc2O1 (stereo unspecified) | -26.2% | –
O=[N+]([O-])c1ncc(Br)cc1Nc1ccccc1 | 14.2% | –
O=C(Nc1nccs1)c1cc([N+](=O)[O-])ccc1Cl | -1.08% | –
Cc1ncc([N+](=O)[O-])n1CCOC(=O)NC(NCc1cccnc1)C(Cl)(Cl)Cl (stereo unspecified) | -2.24% | –
COc1ccc(-n2nc([N+](=O)[O-])c(=NCc3cccnc3)n2O)cc1 | 11.3% | –
C/C(=N\NC(=O)COc1ccc(C)cc1Br)c1cc([N+](=O)[O-])cs1 | 1.76% | –
CN(C)c1ccc(C2Nc3cccc4cccc(c34)N2)cc1 | -11.1% | –
COc1ccc(C)cc1NC(=O)c1cc(S(=O)(=O)N2CCCC2)cn1C | 7.45% | –
NNC(=O)c1cccc(Cn2cc(Br)c([N+](=O)[O-])n2)c1 | 17.3% | –
CCn1nc(-c2ccc(C)cc2)nc2c(=O)n(C)c(=O)nc1-2 | – | 5.21 µM (active)
Nc1c(Cl)cc(C2=NCCn3c2c2ccccc2[n+]3[O-])cc1Cl | 0.209% | –
O=C(c1ccc([N+](=O)[O-])o1)N1CCN(Cc2ccccc2)CC1 | 0.896% | –
Fc1ccc2cc(-c3ccsc3)ncc2c1 | 28.3% | –
O=C(CSc1ccsc1[N+](=O)[O-])NCc1ccccc1 | 23.3% | –
Cc1ncc([N+](=O)[O-])n1CCOC(=O)C12CC3CC(CC(C3)C1)C2 | -0.852% | –
Cc1ccc(C(=O)Nc2ncc([N+](=O)[O-])s2)cc1 | – | 6.56 µM (active)
Cc1cc(=S)nc(-c2ccccn2)[nH]1 | 1.95% | –
COc1ccc(-c2nc3c(=O)n(C)c(=O)nc-3n(C)n2)cc1 | – | 1.85 µM (active)
O=C(Nc1ccc2c(c1)nc1n2CCSC1)c1ccco1 | – | 2.33 µM (active)
COC(=O)c1ccccc1NC(=O)N1c2ccccc2Sc2ccccc21 | 5.99% | –
COc1ccc(-n2nc([N+](=O)[O-])c(=NCCc3ccccc3)n2O)cc1 | 8.74% | –
O=C(c1ccc([N+](=O)[O-])o1)N1CCN(c2nc3ccc(F)cc3s2)CC1 | -10.1% | –
O=C(Cc1ccc([N+](=O)[O-])cc1)N/N=C/c1ccc([N+](=O)[O-])o1 | – | 5.21 µM (active)

Structure (SMILES) | activity change, negative = cytotoxicity | Potency
Cn1c(=O)c(=O)n(C)c2cc([N+](=O)[O-])c(N3CCOCC3)cc21 | -8.79% | –
O=C(c1ccc([N+](=O)[O-])o1)N1CCc2ccccc21 | 7.1% | –
O=[N+]([O-])c1nn(-c2ccc3c(c2)OCCO3)n(O)c1=NCCC1=CCCCC1 | 1.64% | –
COCCn1c(C)cc(C(=O)COc2ccc(C)nc2[N+](=O)[O-])c1C | -1.94% | –
Oc1cccc(-c2nnc(-c3cccc(O)c3)nn2)c1 | – | 3.69 µM (active)
Cc1cc2ccccn2c1C(=O)c1ccc([N+](=O)[O-])cc1[N+](=O)[O-] | 12.4% | –
N#C/C(=C(/O)c1ccc([N+](=O)[O-])o1)c1nc2ccccc2[nH]1 | – | 3.69 µM (active)
CC(C)(C)n1nc(-c2ccc(Cl)cc2)c2c(N)ncnc21 | 5.62% | –
Cc1cc(C)cc(N=c2c([N+](=O)[O-])nn(-c3ccc4c(c3)OCCO4)n2O)c1 | -0.929% | –
CS(=O)(=O)N1CCN(c2ccc(NC(=O)c3ccc([N+](=O)[O-])o3)cc2)CC1 | – | 3.69 µM (active)
Cc1cc(C)cc(N=c2c([N+](=O)[O-])nn(-c3ccc(Cl)cc3)n2O)c1 | 14.2% | –
COc1ccc(-n2c(C)cc(C(=O)COc3ccc(C)nc3[N+](=O)[O-])c2C)cc1 | 0.437% | –
Cc1oc2cc(O)ccc2c(=O)c1Oc1ccccc1Br | 18.1% | –
CCn1cnc2c([N+](=O)[O-])c(NS(=O)(=O)c3ccc(C)cc3)ccc21 | -5.57% | –
Cc1cc([N+](=O)[O-])nn1Cc1ccc(F)cc1 | -0.393% | –
Cc1ccc(S(=O)(=O)N2[C@@H](c3ccc(Cl)cc3)C(C(=O)O)=CC[C@H]2c2ccc(Cl)c(Cl)c2)cc1 | -5.73% | –
O=C(COc1cccnc1[N+](=O)[O-])NCc1ccco1 | 10.7% | –
COc1ccc(Cn2cnc([N+](=O)[O-])c2)cc1[N+](=O)[O-] | 12.6% | –
O=C(c1ccco1)N1CCN(Cc2cc(=O)c(OCc3ccc([N+](=O)[O-])cc3)co2)CC1 | 5.68% | –
COc1cc(NC(=O)c2ccc([N+](=O)[O-])o2)ccc1NC(=O)c1cccs1 | – | 14.7 µM (active)
O=C(Nc1nnc(SCC(=O)N2CCOCC2)s1)c1ccccc1Cl | – | 2.07 µM (active)
O=C(c1ccco1)N1CCN(c2c([N+](=O)[O-])nn(-c3cccc(Cl)c3)[n+]2[O-])CC1 | 20.3% | –
Cc1cccc(N2CCN(Cc3ccc([N+](=O)[O-])o3)CC2)c1C | 13.8% | –
Cc1ccc(C(=O)Nc2ccc3c(c2)OCCO3)o1 | -29% | –
COc1cc2nc(N3CCN(C)CC3)nc(NC(C)C)c2cc1OC | -19.6% | –
O=C(Nc1ccccc1O)c1ccc([N+](=O)[O-])cc1 | -1.8% | –

Structure (SMILES) | activity change, negative = cytotoxicity | Potency
O=[N+]([O-])c1ccc(/C=N/Nc2nc(-c3ccccc3)c3cc(Br)ccc3n2)o1 | 11% | –
COc1cc(/C=C2\COC/C(=C\c3cc(OC)c(OC)c(OC)c3)C2=O)cc(OC)c1OC | – | 2.33 µM (active)
Cc1ccc(-n2c(C)cc(C(=O)COc3cccnc3[N+](=O)[O-])c2C)cc1 | 12.6% | –
O=C(NNC(=O)c1ccc([N+](=O)[O-])o1)c1ccccc1 | -15% | –
COc1ccc(NC(=O)c2ccco2)c(NC(=O)c2ccc([N+](=O)[O-])cc2)c1 | 2.61% | –
COc1ccccc1C(=O)NC(=O)OCCn1c(C)cnc1[N+](=O)[O-] | 13.5% | –
COc1cccc(NC(=O)COc2cccnc2[N+](=O)[O-])c1 | 5.3% | –
O=[N+]([O-])c1ccc(N2CCN(Cc3ccc([N+](=O)[O-])o3)CC2)cc1 | 5.82% | –
O=[N+]([O-])c1ccc(/C=N/Nc2nc(N3CCCCC3)nc(N3CCCCC3)n2)o1 | -1.62% | –
O=[N+]([O-])c1ccc(CN2CCN(c3ccccc3Cl)CC2)o1 | 9.64% | –
COC(=O)Nc1nc2ccc(C(=O)c3cccs3)cc2[nH]1 | 20.5% | –
Cc1ccc(N/C(C(Cl)=C(Cl)Cl)=C(/Cl)[N+](=O)[O-])c(C)c1 | 2.94% | –
C/C(=N/NC(=O)C(O)(c1ccccc1)c1ccccc1)c1ccc([N+](=O)[O-])o1 | -24.8% | –
O=[N+]([O-])c1nn(-c2ccc3c(c2)OCCO3)n(O)c1=NCc1ccccc1Cl | 22.4% | –
O=[N+]([O-])c1ccc(COn2nnc3ccccc32)cc1 | 3.37% | –
COc1ccc(C(C)=O)cc1COc1cccnc1[N+](=O)[O-] | 4.35% | –
COC(=O)[C@@]1(Cc2ccc(OC)cc2)[C@H]2c3cc(C(=O)N4CCCC4)n(CCn4cc([N+](=O)[O-])nc4C)c3C[C@H]2CN1C(=O)c1ccccc1 | 3.15% | –
O=C(Nc1ccc(N2CCN(C(=O)c3ccc(Cl)cc3)CC2)cc1)c1ccc([N+](=O)[O-])o1 | – | 3.29 µM (active)
O=C(Nc1ccccc1N1CCN(C(=O)c2ccccc2)CC1)c1ccc([N+](=O)[O-])o1 | -28.3% | –
COc1ccc(-n2nc([N+](=O)[O-])c(=NCCc3cccc(C)c3)n2O)cc1 | 5.18% | –
Cc1ccc(NC(=S)NNc2ccc([N+](=O)[O-])cc2S(=O)(=O)Nc2ccccc2C(=O)O)cc1C | 9.64% | –
COc1ccc(CNC(=O)COc2cccnc2[N+](=O)[O-])cc1 | 15.6% | –
CC(C)(C)C1C/C(=C/c2ccccn2)C(=O)/C(=C/c2ccccn2)C1 (stereo unspecified) | – | 0.585 µM (active)
